Data from PubChem BioAssay (NCATS).
Records with an inconclusive call do not appear. Entries that show only a call come without a potency. Activity calls are given as the source filed them. The call rests on the fitted dose curve; in most records, active means well fitted cell-killing curve with a large enough effect; inconclusive means small, poorly fitted or top-dose-only effect; inactive means flat fitted curve, though single readings scatter.

Assay: Cell Viability - LYMP2-015 (AID 971); further: nearly all actives have a fitted effect of over 55% in size
Details: LYMP2-015 lymphoblastoid cell viability; series mostly up to 92.2 µM
Text: NIH Chemical Genomics Center [NCGC]
NIH Molecular Libraries Screening Centers Network [MLSCN]
National Institutes of Environmental Health Sciences [NIEHS]
National Toxicology Program [NTP]
We have developed a 1536-well cell-based assay for quantitative high throughput screening (qHTS) against a number of cell lines to determine in vitro cytotoxicity of small molecules. This particular assay uses a human lymphoblastoid cell line (LYMP2-015) purchased from Coriell Institute for Medical Research.
NCGC Assay Protocol Summary:
The CellTiter-Glo luminescent cell viability assay (Promega) is a homogeneous method to measure the number of viable cells in culture. The end point readout of this assay is based on quantitation of intracellular ATP, an indicator of metabolic activity, using the luciferase reaction. Luciferase catalyzes the oxidation of beetle Luciferin to oxyluciferin and light in the presence of ATP. The luminescent signal is proportional to amount of ATP present.
Using the CellTiter-Glo luminescent cell viability assay, the amount of cellular ATP was measured in the lymphoblastoid cell line with complete culture medium following compound treatment for 24 hours. The assay was performed in opaque white Kalypsys 1536-well plates. In the screen, tetraoctylammonium bromide was used as positive control. Library compounds were measured for their ability to cause acute toxicity in the cell line, as reflected by a decrease in intracellular ATP levels, in a concentration-dependent manner. […] AC50 values were determined from concentration-response data modeled with the standard Hill equation.
qHTS protocol for CellTiter Glo lymphoblastoid cellular assay
[Step] [Parameter] [Value] [Description]
1. Reagent; 5 uL; 2500 lymphoblastoid cells/well
2. Time; 5 hr; 37 C incubation
4. Controls; 23 nL; Tetraoctylammonium bromide 6.4pM to 92 uM
5. Time; 24 hr; 37 C incubation
6. Reagent; 5 uL; CellTiter Glo reagent
7. Time; 30 min; Room Temperature
8. Detection; Luminescence; Viewlux plate reader
Keywords: cell viability, cytotoxicity, lymphoblastoid cell line, luminescence, NTPHTS, NTPHTS_NCGC, NIEHS, DSSTox, MLSMR, MLSCN, NIH Roadmap, qHTS, NCGC
Potency means the concentration at half of the fitted maximal effect.

Row | Structure (SMILES) | Potency
1 | Cc1ccc(O)c(C)c1 | inactive
2 | O=C=NC1CCCCC1 | inactive
3 | ClCBr | inactive
4 | Cc1ccccc1N | inactive
5 | NC(=S)Nc1ccccc1 | inactive
6 | COP(=S)(OC)Oc1ccc([N+](=O)[O-])cc1 | inactive
7 | Brc1ccccc1 | inactive
8 | C=CCOC(=O)c1ccccc1N | inactive
9 | Clc1nc(Cl)nc(Cl)n1 | inactive
10 | CCCCOCCOP(=O)(OCCOCCCC)OCCOCCCC | inactive
11 | CCc1cccc(CC)c1N(COC)C(=O)CCl | 50.1 µM (active)
12 | OCC(Br)CBr (stereo not given) | inactive
13 | CCC[CH2][Sn]([Cl])([Cl])[Cl] | inactive
14 | C=CCc1ccc(OC)cc1 | inactive
15 | CCOP(=S)(OCC)SCSC(C)(C)C | inactive
16 | O=NN(c1ccccc1)c1ccccc1 | inactive
17 | CCCCOC(=O)c1ccccc1C(=O)OCCCC | inactive
18 | O=NN(CCO)CCO | inactive
19 | CCOc1ccc(N)cc1 | inactive
20 | Clc1nc(Cl)nc(Nc2ccccc2Cl)n1 | inactive

Row | Structure (SMILES) | Potency
21 | c1ccc2c(c1)CCCC2 | inactive
22 | c1nc[nH]n1 | inactive
23 | CCNc1nc(Cl)nc(NC(C)C)n1 | inactive
24 | CCSC(=O)Cl | inactive
25 | CC(C)(C)OOC(C)(C)C | inactive
26 | OCC1CO1 (stereo not given) | inactive
27 | CCCCCCCC(=O)Cl | inactive
28 | CCOP(=S)(OCC)Oc1ccc([N+](=O)[O-])cc1 | inactive
29 | Cc1ccc2ccccc2c1 | inactive
30 | CC(C)(C)OO | inactive
31 | ClC(Cl)(Cl)c1ccccc1 | inactive
32 | COC(=O)NC(=S)Nc1ccccc1NC(=S)NC(=O)OC | inactive
33 | CC(O)CCl (stereo not given) | inactive
34 | C=CC1CC=CCC1 (stereo not given) | inactive
35 | COc1ccc(N)cc1 | inactive
36 | N#CCCCl | inactive
37 | C[C@H]1CCCC(=O)CCC/C=C/c2cc(O)cc(O)c2C(=O)O1 | inactive
38 | COC1=CC(=O)OC(CCc2ccccc2)C1 (stereo not given) | inactive
39 | CN=C=S | inactive
40 | ClC(Cl)=C(c1ccc(Cl)cc1)c1ccc(Cl)cc1 | inactive
